Results: PubChem BioAssay
Measured potencies and affinities stand elsewhere. Activity calls are given as the source filed them. The rule behind the calls is not given here.

Assay: cytotoxicity in OVCAR8 ovarian cancer cells, dose response, PAX8 project, cell-based, plate reader, dry powder samples (AID 743197)
Conditions: series mostly up to 35 µM

Compound	outcome
C[C@H](CO)N1C[C@H](C)[C@@H](CN(C)Cc2ccc(Cl)c(Cl)c2)Oc2ccc(NC(=O)Nc3ccc(C(F)(F)F)cc3)cc2CC1=O	inactive
O=C(C[C@@H]1CC[C@@H]2[C@H](COC[C@H](O)CN2Cc2ccc3c(c2)OCO3)O1)Nc1ccc(-c2ccccc2)cc1	inactive
C[C@@H]1CCCCO[C@@H](CN(C)Cc2ccc(C(F)(F)F)cc2)[C@H](C)CN([C@H](C)CO)C(=O)c2cc(NC(=O)c3ccccc3)ccc2O1	inactive
COc1ccc(NC(=O)N2CCCCN3[C@H](CO)[C@H](c4ccc(C#Cc5ccccc5)cc4)[C@H]3C2)cc1	inactive
C[C@@H]1CN([C@@H](C)CO)C(=O)Cc2cc(NC(=O)C3CCCCC3)ccc2O[C@H]1CN(C)Cc1ccc(Cl)c(Cl)c1	inactive
C[C@@H]1CN([C@@H](C)CO)C(=O)Cc2cc(NS(=O)(=O)c3ccc(Cl)cc3)ccc2O[C@H]1CN(C)Cc1ccc(Cl)c(Cl)c1	inactive
Cc1ccccc1-c1ccc([C@@H]2[C@@H](CO)N3CCCCN(C(=O)NC4CCCC4)C[C@H]23)cc1	inactive
Cc1ccc(S(=O)(=O)Nc2ccc3c(c2)C(=O)N([C@H](C)CO)C[C@@H](C)[C@H](CN(C)S(=O)(=O)c2ccc(C)cc2)OCCCC[C@H](C)O3)cc1	inactive
C[C@H](CO)N1C[C@H](C)[C@H](CN(C)S(=O)(=O)c2ccc(F)cc2)OCCCC[C@H](C)Oc2ccc(NS(=O)(=O)c3ccc(Cl)cc3)cc2C1=O	inactive
N#C[C@@H]1[C@@H](c2ccc(-c3ccccc3F)cc2)[C@@H](CO)N1C(=O)C1CCC1	inactive
C[C@@H]1CCCCO[C@H](CN(C)S(=O)(=O)c2cccs2)[C@@H](C)CN([C@@H](C)CO)C(=O)c2cc(NC(=O)Nc3ccc(C(F)(F)F)cc3)ccc2O1	inactive
C[C@H](O)C#Cc1cnc2c(c1)C(=O)N([C@H](C)CO)C[C@@H](C)[C@@H](CN(C)Cc1ccc(-c3ccccc3)cc1)O2	inactive
O=C(C[C@H]1CC[C@H]2[C@@H](COC[C@@H](O)CN2Cc2ccc3c(c2)OCO3)O1)Nc1ccc(-c2ccccc2)cc1	inactive
C[C@@H]1CN([C@@H](C)CO)C(=O)c2cc(NC(=O)Nc3ccc(C(F)(F)F)cc3)ccc2O[C@@H](C)CCCCO[C@@H]1CN(C)Cc1ccncc1	inactive
N#C[C@@H]1[C@@H](c2ccc(-c3cccc(F)c3)cc2)[C@H](CO)N1C(=O)NC1CCCC1	inactive
C[C@@H]1CN([C@H](C)CO)C(=O)c2cc(NC(=O)Nc3ccc(F)cc3)ccc2O[C@@H](C)CCCCO[C@H]1CN(C)C(=O)C1CCCCC1	inactive
